Source: PubChem BioAssay
Rows were chosen to be rich in hits. Some 6.9% of all compounds tested hit in one or more screens of this group.
SW480 rerep: induces DNA re-replication in SW480 colon adenocarcinoma cells | SW480 DNA re-replication, Hoechst DNA content imaging, 48 h | Potency, µM (doses to about 46.1 µM), most hits filed as activators | hit rate 1.8% among 340,000 | AID 624297; further: nearly all actives have a fitted effect of over 55% in size
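250 cells/well; 23 nL cpd via pin tool; 48 hr, 37 C, 5% CO2; Hoechst 40 min; imager read of total nuclear intensity, ex 405/em 500-530 nm.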
Giardia kill: Giardia lamblia killing; Giardia lamblia trophozoite viability; activity change, % at 7.66 µM, hits read low; hit rate 0.15% among 340,000; AID 540267; in the data active means activity change below about -80%; inconclusive means between about -30% and that limit;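 further: parasites exposed to compound for two days anaerobically before the ATP read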
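Trophozoites 100 cells/well + cpd; 48 hrs, 37 deg C, anaerobic. ATPLite 1-Step added, 15-30 min RT, luminescence read (ATP-based viability).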
Vif-A3F inh: blocks the Vif interaction with APOBEC3F | HeLa A3F-eYFP + Vif (tagged APOBEC3F with the HIV-1 protein that degrades it), YFP fluorescence increase | Potency, µM (highest dose often 46.1 µM) | hit rate 0.2% among 390,000; further: nearly all actives have a fitted effect of over 65% in size
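HeLa cells stably expressing Vif plus C-terminally eYFP-tagged A3F were seeded, incubated overnight at 37 deg C, dosed with compound, incubated overnight again at 37 deg C. Yellow fluorescence (Ex 488/Em 500-530) reported blocked Vif-mediated A3F-eYFP degradation.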
MCF10A rereplic: induces DNA re-replication in MCF 10a normal breast cells. Potency, µM (top dose mostly 46.1 µM), hits mostly activators. hit rate 2.9% among 350,000. MCF 10A DNA re-replication, Hoechst nuclear intensity, 48 h; further: nearly all actives have a fitted effect of over 50% in size
IL1B secr inh: inhibitors of inflammasome signaling (IL-1 beta secretion); THP-1 LPS/ATP IL-1B secretion, AlphaLISA, 16 h; hits give low values; activity change, % at 57.5 µM; hit rate 4.7% among 360,000; AID 743279; in the data active means activity change below about -50%; inconclusive means mostly about -30% to -49%
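THP-1 cells pretreated 1 hr with compounds (up to 57.5 uM final), then stimulated with LPS (250 ng/mL final) plus ATP (1.25 mM final); secreted IL-1B measured by AlphaLISA after 16 hr, decreased signal indicating inhibition.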
Vif-A3G inh: blocks the Vif interaction with human APOBEC3G. Q9HC16. HeLa A3G-eYFP + Vif (tagged APOBEC3G with the HIV-1 protein that degrades it), YFP fluorescence, overnight. Potency, µM (doses to about 46.1 µM), actives largely listed as inhibitors. hit rate 0.076% among 410,000; further: nearly all actives have a fitted effect of over 60% in size
Target sequence (Q9HC16 whole entry, looked up): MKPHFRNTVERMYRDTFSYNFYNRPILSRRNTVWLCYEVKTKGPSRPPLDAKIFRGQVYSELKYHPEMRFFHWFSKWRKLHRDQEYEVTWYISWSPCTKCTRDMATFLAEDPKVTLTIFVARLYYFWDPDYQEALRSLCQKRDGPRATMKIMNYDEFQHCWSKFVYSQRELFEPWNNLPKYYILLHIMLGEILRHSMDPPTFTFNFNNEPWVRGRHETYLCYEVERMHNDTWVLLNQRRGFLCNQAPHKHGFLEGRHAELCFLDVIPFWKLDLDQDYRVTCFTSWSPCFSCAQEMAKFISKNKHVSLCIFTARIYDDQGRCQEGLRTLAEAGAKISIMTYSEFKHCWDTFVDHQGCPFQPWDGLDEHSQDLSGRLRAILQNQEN
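HeLa cells stably expressing Vif and C-terminally eYFP-tagged A3G, seeded overnight at 37 deg C, then exposed to compound by pintool overnight at 37 deg C. Rise in yellow fluorescence (Ex 488/Em 500-530, Acumen) marks blocked Vif-driven A3G degradation.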
Numbers stand for hits; i = inactive; ? = inconclusive; nt = not tested or not shown. Unless noted, the call rests on the fitted dose curve; in most records, active means well fitted curve in the direction sought with a large enough effect; inconclusive means small, poorly fitted or top-dose-only effect, or another doubt; inactive means no such curve, though single readings can be large; an effect the other way counts as inactive or inconclusive.

SMILES	SW480 rerep	Giardia kill	Vif-A3F inh	MCF10A rereplic	IL1B secr inh	Vif-A3G inh
Fc1ccc(C(OCCN2CCCC2)c2ccc(F)cc2)cc1	i	i	i	?	?	i
NCC(=O)c1cccc([N+](=O)[O-])c1	nt	nt	nt	nt	nt	i
O=C(Cc1ccccc1)N1CCN(Cc2ccc([N+](=O)[O-])cc2)CC1	i	i	i	i	i	i
CCC[C@H](N[C@@H](CCC)[C@H](O)c1ccccc1)[C@H](O)c1ccccc1	?	i	i	?	-58	i
Cc1cc(Cl)ccc1C(=O)C1CCCN(C2CCSCC2)C1 (configuration not stated)	i	i	?	i	i	i
C[C@H]1O[C@@H](OC2CC[C@]3(C=O)[C@H]4CC[C@]5(C)[C@@H](C6=CC(=O)OC6)CC[C@]5(O)[C@@H]4CC[C@]3(O)C2)CC2OC(C)(C)OC21 (some centres not stated)	?	i	i	?	-93	i
CC12NC(Cc3ccccc31)c1ccccc12 (configuration not stated)	i	nt	nt	i	nt	nt
COc1ccc(OC)c(CCNCc2c(C(=O)O)c(C)n(Cc3ccc(F)cc3Cl)c2C)c1	nt	nt	i	nt	nt	i
COc1cccc(Cn2c(-c3cccs3)noc2=O)c1	i	i	i	?	i	i
NC(Cc1ccc(O)cc1)C(=O)NN=Cc1ccc(N(CCCl)CCCl)cc1 (configuration not stated)	?	i	i	i	i	i
Cc1nnc(NC(=O)c2cccn(Cc3cccc([N+](=O)[O-])c3)c2=O)s1	nt	nt	i	nt	nt	i
O=C(CS(=O)C(c1ccccc1)c1ccccc1)NO (configuration not stated)	i	nt	nt	i	nt	nt
c1ccc2c(CNC3CCCCCC3)c[nH]c2c1	i	i	i	i	-70	i
CCCCc1nn2c(=O)cc(COC(=O)Cc3ccccc3)nc2s1	nt	nt	i	nt	nt	i
ClCCN1CCN(c2ccnc3cc(Cl)ccc23)CC1	i	i	i	i	-50	i
CN1CCC[C@@H]1c1cccnc1	i	nt	nt	i	nt	nt
COC(=O)C1=C(c2cc3ccccc3s2)C[C@@H]2CC[C@H]1N2C(=O)NCC1CC1	i	i	i	i	i	i
CCCCC(CC)COP(=O)(OCC(CC)CCCC)OCC(CC)CCCC (configuration not stated)	?	i	i	i	-72	i
C[C@]12CC[C@@H](O)CC1=CCC1C2CC[C@]2(C)C(=O)[C@H](F)CC12 (some centres not stated)	i	i	i	i	i	i
O=[N+]([O-])c1cccc(CN2CCN(Cc3ccc(Br)cc3)CC2)c1	i	i	i	9.2µM	i	i
OC(O)C(Cl)(Cl)Cl	i	nt	nt	i	nt	nt
C[C@]12CC[C@H]3[C@@H](CC[C@]4(O)C[C@@H](O)CC[C@]34C=O)[C@@]1(O)CC[C@@H]2C1=CC(=O)OC1	2.6µM	?	i	?	-67	i
O=[N+]([O-])c1ccc(NCc2ccc(Cl)cc2)c2ccncc12	i	i	i	i	-57	i
CCC1(CC)C(=O)NC(=O)NC1=O	i	nt	nt	i	nt	nt
CC(=O)O[C@H]1CC[C@]2(C=O)C3CC[C@]4(C)[C@@H](C5=CC(=O)OC5)CC[C@]4(O)C3CC[C@]2(O)C1 (some centres not stated)	nt	i	nt	nt	nt	i
SMILES	SW480 rerep	Giardia kill	Vif-A3F inh	MCF10A rereplic	IL1B secr inh	Vif-A3G inh
CCc1ccc(CN2CCN(Cc3ccc(SC)cc3)CC2)cc1	i	i	i	i	-91	i
Cn1cc(C(=O)c2ccccc2)c2ccccc21	i	i	i	i	i	i
CCOC(=O)C1(CCCc2ccccc2)CCN(C2CCCC2)CC1	16µM	?	i	?	-74	i
CC12CCC3C(CCC4(O)CC(O)CCC34C=O)C1(O)CCC2C1=CC(=O)OC1 (configuration not stated)	?	i	i	?	?	i
O=C(COc1ccc(Br)cc1)N1CCN(Cc2ccc3c(c2)OCO3)CC1	i	i	i	i	-60	i
Cc1cc(C)cc(-n2c(/C=C/c3cccc(F)c3)nc3ccccc3c2=O)c1	nt	nt	i	nt	nt	i
COC(=O)C1=C(c2ccccc2OCc2ccccc2)C[C@@H]2CC[C@H]1N2C(=O)NCc1ccc(C(F)(F)F)cc1	i	i	i	i	?	i
CC12CC[C@H]3[C@@H](CCC4(O)C[C@H](O)CCC34/C=N/NC(=O)c3ccccc3Cl)C1(O)CCC2C1=CC(=O)OC1 (some centres not stated)	i	i	i	i	i	i
Cc1nn(-c2nccs2)c2c1C(=O)CC(C)(C)C2Br (configuration not stated)	?	i	i	?	?	i
COc1ccc(N=Cc2c(O)n(Cc3ccccc3)c(=S)[nH]c2=O)c(OC)c1	i	i	i	i	i	i
CCOc1ccccc1CNCCc1ccc2c(c1)OCO2	i	i	i	i	-60	i
COC(=O)c1cn(S(=O)(=O)c2ccccc2)c2ccccc12	?	i	?	26µM	i	i
COC(=O)C1=C(c2ccc(-c3ccccc3)c(F)c2)C[C@@H]2CC[C@H]1N2C(=O)NCc1ccco1	i	i	i	21µM	i	i
CC12CCC3C(CCC4(O)CC(O)CCC34C=NO)C1(O)CCC2C1=COC(=O)C1 (configuration not stated)	1.6µM	i	i	?	-104	i
COc1ccc(CN2Cc3cnnn3-c3ccccc3C2c2ccccc2)cc1 (configuration not stated)	?	i	i	16µM	i	i
Fc1ccc(C(OCCN2CCN(CCCc3ccccc3)CC2)c2ccc(F)cc2)cc1	?	i	i	21µM	nt	i
Cc1ccc(CNC(=O)c2ccccc2NC(=O)c2nsc3ccccc23)cc1	nt	nt	13µM	nt	nt	i
CN1CCc2cc3c(c4c2C1Cc1ccccc1-4)OCO3 (configuration not stated)	i	i	i	?	-54	i
O=C(c1ccc(C(F)(F)F)cc1)C1CCCN(C2CCSCC2)C1 (configuration not stated)	5.2µM	i	i	i	i	i
C=C1CC2C(CC[C@]3(C)C(=O)CCC23)[C@]2(C)C=CC(=O)C=C12 (some centres not stated)	i	nt	nt	i	nt	nt
COC(=O)C1=C(c2cccc(OCc3ccccc3)c2)C[C@@H]2CC[C@H]1N2C(=O)NCc1ccc(C(F)(F)F)cc1	i	i	i	i	-55	i
CC(Cc1ccsc1)NCc1cn[nH]c1-c1ccc(F)cc1F (configuration not stated)	i	i	i	i	-54	i
CC([C@H](O)c1ccccc1)N(C)C (some centres not stated)	i	nt	nt	i	nt	nt
Ic1ccccc1CN[C@@H]1C2CCN(CC2)[C@@H]1C(c1ccccc1)c1ccccc1	i	i	i	?	-50	i
